Source: PubChem BioAssay
Sfp PPTase inh: inhibitors of Bacillus subtilis Sfp phosphopantetheinyl transferase; Q9F4F7; Biochemical Sfp PPTase activity, qHTS; Potency, µM, hits mostly inhibitors; 310,000 compounds, 3.5% hits; AID 1490;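 further: the enzyme is Sfp with the accession as filed and its product quenches rhodamine fluorescence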
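Compounds were incubated with enzyme (final 15 nM) for 15 min at room temperature before substrate addition started the reaction. Fluorescence at 525 nm excitation, 598 nm emission was recorded immediately and after 30 minutes.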
G9a block: G9a (human) methyltransferase inhibition | G9a H3K9 monomethylation, AlphaScreen, 2 h | Q96KQ7 | AID 504332 | 350,000 compounds, 8.8% hits | Potency, µM (doses to about 102 µM), most hits filed as inhibitors; further: nearly all actives have a fitted effect of over 75% in size
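Step 1: enzyme (final 20 nM) with compound, 15 min RT. Step 2: substrate peptide 500 nM and SAM 20 uM, 2 h RT. Step 3: anti-H3K9me1 antibody and AlphaScreen beads, 10 min, then plate read.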
BAZ2B block: blocks human BAZ2B. AlphaScreen BAZ2B-H3K14Ac peptide displacement. Q9UIF8. Potency, µM (doses to about 114 µM), hits mostly inhibitors. AID 504333. 360,000 compounds, 4.4% hits; further: nearly all actives have a fitted effect of over 60% in size
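Inhibition is scored as reduced AlphaScreen emission. The BAZ2B/b-H3(5-23)K14Ac complex (50 nM each) in PBS pH 7.4, 0.01% Tween-20 meets compound (up to 110 uM) for 30 min at RT before bead addition.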
L3MBTL1 inh: inhibitors of human L3MBTL1. 230,000 compounds, 0.66% hits. AlphaScreen L3MBTL1–H3K9me1 peptide binding. Q9Y468. Potency, µM (highest dose often 57.1 µM), actives largely listed as inhibitors; further: nearly all actives have a fitted effect of over 60% in size
Target sequence (Q9Y468 whole entry, looked up): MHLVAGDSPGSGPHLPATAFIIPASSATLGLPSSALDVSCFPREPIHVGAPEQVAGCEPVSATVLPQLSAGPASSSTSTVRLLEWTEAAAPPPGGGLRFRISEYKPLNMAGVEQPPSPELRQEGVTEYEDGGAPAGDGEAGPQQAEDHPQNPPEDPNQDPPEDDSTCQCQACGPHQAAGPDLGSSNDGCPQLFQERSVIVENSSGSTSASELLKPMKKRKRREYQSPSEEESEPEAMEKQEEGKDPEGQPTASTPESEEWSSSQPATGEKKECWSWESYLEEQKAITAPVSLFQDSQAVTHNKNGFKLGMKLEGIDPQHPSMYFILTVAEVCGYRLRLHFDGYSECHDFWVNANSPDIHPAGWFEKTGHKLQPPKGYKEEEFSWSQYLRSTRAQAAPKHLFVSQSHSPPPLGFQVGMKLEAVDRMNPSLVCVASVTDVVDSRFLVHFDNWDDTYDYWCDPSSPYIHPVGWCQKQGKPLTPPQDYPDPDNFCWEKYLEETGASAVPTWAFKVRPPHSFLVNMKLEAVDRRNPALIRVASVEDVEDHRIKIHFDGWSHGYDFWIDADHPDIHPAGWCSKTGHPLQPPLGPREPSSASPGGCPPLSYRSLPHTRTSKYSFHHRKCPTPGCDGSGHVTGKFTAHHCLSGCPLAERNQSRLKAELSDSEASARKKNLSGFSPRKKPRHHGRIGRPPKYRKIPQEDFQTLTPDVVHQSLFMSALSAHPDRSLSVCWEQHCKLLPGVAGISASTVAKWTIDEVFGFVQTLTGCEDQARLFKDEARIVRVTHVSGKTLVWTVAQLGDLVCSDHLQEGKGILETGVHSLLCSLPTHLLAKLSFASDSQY
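Displacement of a biotinylated histone H3(1-15) peptide monomethylated at Lys9 (75 nM) from L3MBTL1 (50 nM) was measured by AlphaScreen after a 30 min room-temperature compound incubation; cefsulodin titration served as intraplate control.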
JMJD2A Tudor inh: blocks the human JMJD2A Tudor domain; O75164; AlphaScreen JMJD2A-Tudor / H3K4me3 peptide binding; Potency, µM (top dose mostly 114 µM), most hits filed as inhibitors; 390,000 compounds, 4.4% hits; AID 504339; further: nearly all actives have a fitted effect of over 50% in size
HP1b chromo inh: HP1-beta chromodomain-methylated histone interaction inhibition; AlphaScreen HP1-beta / biotin-H3K9me3 peptide binding; Potency, µM (highest dose often 114 µM), usual class: inhibitors; 390,000 compounds, 0.56% hits; AID 540317; further: nearly all actives have a fitted effect of over 70% in size
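AlphaScreen: HP1-beta (50 nM) preformed 30 min with biotin-H3(1-18)K9me3 peptide (50 nM) in PBS pH 7.4, 0.01% Tween-20. Compound added for 30 min at RT, then streptavidin donor/nickel chelate acceptor beads (10 ug/mL) for 30 min.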
A number is an active result; 0 = inactive; ? = inconclusive; - = no result shown; [ ] = another dose, or the depositor's remark. Only some compounds are listed: those with a hit (about 12% of all), similar ones and a draw of the others. The call rests on the fitted dose curve; in most records, active means well fitted curve in the direction sought with a large enough effect; inconclusive means small, poorly fitted or top-dose-only effect, or another doubt; inactive means no such curve, though single readings can be large; an effect the other way counts as inactive or inconclusive.

SMILES	Sfp PPTase inh	G9a block	BAZ2B block	L3MBTL1 inh	JMJD2A Tudor inh	HP1b chromo inh
Cc1ccc2cc3cc(C(=O)N4CCN(c5ccccc5)CC4)oc3nc2c1	-	0	0	-	0	0
COc1ccc(C(=O)Nc2ccc(N3CCOCC3)cc2)cc1S(=O)(=O)N1CCOCC1	-	56µM	0	0	0	0
O=C(CCCc1ccccc1)Nc1ccc(S(=O)(=O)N2CCOCC2)cc1	0	-	0	-	0	0
C/C1=C/CC(C)(C)/C=C/C/C(C)=C/CC1	0	-	-	-	-	-
CCCCC(=O)NC(=S)Nc1cc(C(=O)O)ccc1OC	0	0	0	0	0	0
CCCc1nnc(NC(=O)CN2CCN(C)CC2)s1	0	?	79.4µM	-	0	0
CCCCc1nc2c(c3c1C[C@H](C)OC3)CN(C(=O)Cc1cccs1)CC2	0	-	-	-	-	-
NC(=O)C1CCN(S(=O)(=O)c2ccc(N3CCCCS3(=O)=O)cc2)CC1	-	0[12.7 µM]	0	-	0	0
O=C(Nc1ccccc1F)C1CCCN(S(=O)(=O)c2ccccc2)C1 (centres undefined)	0	0	0	0	12.6µM	0
CCC(=O)Nc1c2c(nn1-c1ccc(C)cc1C)CSC2	?	50.1µM	0	0	0	0
Cc1sc(NC(=O)/C=C/C(=O)O)c(C(N)=O)c1-c1ccc(C(C)(C)C)cc1	0	?	0	0	0	0
COc1cccc(-c2nc3c(c(SCC(=O)Nc4cc(C)ccc4C)n2)Cc2c(CO)cnc(C)c2O3)c1	-	0	0	-	0	0
Cc1cc(C)cc(C(=O)NC(=S)Nc2ccc3c(c2)OCCO3)c1	0	25µM	?	0	?	?
Cc1ccc(S(=O)(=O)Nc2nc3n(n2)C(c2ccc(Cl)cc2)C=C(c2ccccc2)N3)cc1 (centres undefined)	-	0	0	-	0	0
Fc1cccc(C2NN=C(c3ccccc3)S2)c1 (centres undefined)	0	?	0	0	0	0
COc1ccc(N2CCN(C(=O)c3cc4c(C)nc5ccccc5c4o3)CC2)cc1	0	50µM	0	-	56µM	?
O=C(O/N=C1\CCCCC1c1ccc([N+](=O)[O-])cc1[N+](=O)[O-])c1c(F)cccc1F (centres undefined)	?	39.8µM	?	?	44.7µM	0
Cc1ccc(CSC2=Nc3ccccc3C3=NC(CC(=O)NC4CCCCC4)C(=O)N23)cc1 (centres undefined)	-	0	0	-	0	0
COC(=O)c1ccc2nc3c(cc2c1)[C@@H]1CCN2C(=O)CCC[C@H](C3)[C@H]12	-	-	-	-	0	0
O=C(CCSCc1cnn(-c2ccccc2)c1-n1cccc1)NCc1ccccc1F	-	?	0	-	0	0
COc1ccc(C(=O)N2CC(=O)Nc3ccc(F)cc3C2c2ccc(F)cc2)c(OC)c1 (centres undefined)	-	0	0	-	0	0
CCOc1cc2[nH]c(=S)n(CCCN3CCOCC3)c(=O)c2cc1OCC	0	0[12.7 µM]	0	0[11.4 µM]	56.2µM	0
COc1ccc(C(=O)Nc2nc3nc(-c4ccccc4)cc(=O)n3[nH]2)cc1	0	?	0	?	0	0
CCN(CC)c1ccc(NC(=O)c2cnn(-c3ccccc3)c2-n2cccc2)c(C)c1	-	?	0	-	0	0
CCN(CC)C(=O)Cn1c(SCCOc2ccc(Cl)cc2)nc2ccccc21	-	?	?	-	0	0
SMILES	Sfp PPTase inh	G9a block	BAZ2B block	L3MBTL1 inh	JMJD2A Tudor inh	HP1b chromo inh
COC(=O)c1ccc(C(/C=C/[C@@H](C)C(=O)NCCN2CCCC2)NC(=O)OCc2ccccc2)cc1 (some centres undefined)	0	-	-	-	-	-
Cc1cc(C)cc(N=C2NC(=O)/C(=C/c3cccs3)S2)c1	0	?	0	0	0	0
COc1nc(N)nc(NC(=O)c2cccs2)c1N=O	-	-	-	-	28.2µM	0
O=C(CSc1nc2ccccc2o1)Nc1nc2ccc(Br)cc2s1	0	45µM	0	-	0[11.4 µM]	0
CCc1c(C)nc2[nH]nc(NC(=O)C(F)(F)F)n2c1=O	0	15.8µM	?	0	89.1µM	0
CC12CCC(=O)N1C(C(=O)Nc1nc3ccc(S(C)(=O)=O)cc3s1)CS2 (centres undefined)	0	?	0	-	0	0
O=C(COc1ccc(Br)cc1)N1CCc2ccccc21	0	71µM	0	0	0	0
COc1ccc(-c2oc3c(CC=C(C)C)c(O[C@H]4OC(CO)C(O)C(O)C4O)cc(O)c3c(=O)c2O[C@@H]2OC(C)C(O)C(O)C2O)cc1 (some centres undefined)	0	0[2.33 µM]	-	-	-	-
Cc1ccc(S(=O)(=O)n2ccc3c(OCCOCCSCC(NC(=O)OC(C)(C)C)C(=O)O)cccc32)cc1 (centres undefined)	0	0[12.7 µM]	50µM	-	0	0
COc1ccc(NC(=O)CC2C(=O)N(c3ccccc3)C(=O)N2C2CCCCC2)cc1 (centres undefined)	-	0	0	-	0	0
CCN(CC)S(=O)(=O)c1ccc2nc(NC(=O)c3cncc(Br)c3)sc2c1	-	0	0	-	0	0
NC(=O)CC(NC(=O)c1cccc(Br)c1)c1ccc(N2CCN(c3ccc(F)cc3)CC2)c([N+](=O)[O-])c1 (centres undefined)	0	44.7µM	?	0	?	0
Cc1ccc(C2CC(=O)N3CN(c4ccc(Br)cc4)CSC3=C2C#N)o1 (centres undefined)	1.26µM	?	56.2µM	-	22.4µM	0
Cc1nnc(N/N=C/c2cccc(OCc3ccc(Cl)c(Cl)c3)c2)n1N	71µM	10µM	?	0	?	0
COC(=O)c1ccc(/C=N/NS(=O)(=O)c2cc(C)ccc2C)cc1	0	2.5µM	0	0	0	0
CCCCn1c(=O)c2oc3ccccc3c2n(CC(=O)Nc2cc(C)ccc2C)c1=O	-	0	0	-	0	0
C=CCOc1ccc(/C=C/C(=O)OCC(=O)N(C)CC(=O)Nc2ccc(F)cc2)cc1	-	0	0	0	0	0
c1ccc(Oc2cccc(OCCCCN3CCCC3)c2)cc1	0	?	56.2µM	0	35.5µM	0
Cc1ccc(S(=O)(=O)Nc2cccc(-c3ccc(N4CCCCC4)nn3)c2)s1	-	0	0	-	0	0
COc1ccc(C(=O)Nc2ccc(N3CCOCC3)cc2)cc1S(=O)(=O)NC1CCCC1	0	32µM	0	0	0	0
